Consider six compounds from PubChem BioAssay (Tox21).

Values joined by “and” are separate entries in the source; they are usually repeats but may differ in a detail not shown here. Identical values can stand only once. Unmarked numbers belong to inactive results. Results filed as inconclusive are left out. Active and inactive are the calls of the source. Unless noted, the call rests on the fitted dose curve; in most records, active means well fitted curve in the direction sought with a large enough effect in the repeat runs; inconclusive means weak or mixed curves; inactive means no such curve, though single readings can be large; an effect the other way counts as inactive or inconclusive.

For experiment [1], the target named is Luciferin 4-monooxygenase (Photinus pyralis) (UniProt P08659). The experiment can be described thus: qHTS assay to identify small molecule inhibitors of firefly luciferase (AID 1224835). Further: nearly all actives have a fitted effect of over 25% in size. Further: potency means the concentration at half of the fitted maximal effect. Summed up:
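Inhibition of purified Photinus luciferase is measured by luminescence. Substrate levels (D-luciferin, ATP) sit at their KM values. Each compound is tested in a concentration series.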
(In general: Quantitative high-throughput screening tests each substance at several concentrations.)

Experiment [2] is described as follows: qHTS assay to identify small molecule agonists of the constitutive androstane receptor (CAR) signaling pathway - cell viability counter screen (AID 1224836). Further: nearly all actives have a fitted effect of over 45% in size. Further: potency means the concentration at half of the fitted maximal effect. An outline of the steps: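 23 h treatment, 37 C, 5% CO2. Cell line: HepG2 stably expressing hCAR with a CYP2B6-2.2kb construct. Co-treatment: PK11195, 0.75 uM final. Read-out: CellTiter-Fluor fluorescence intensity.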

Experiment [3] can be described thus: qHTS assay to identify small molecule antagonists of the constitutive androstane receptor (CAR) signaling pathway - cell viability counter screen (AID 1224837). Further: nearly all actives have a fitted effect of over 45% in size. Further: potency means the concentration at half of the fitted maximal effect. An outline of the steps:
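Multiplexed cytotoxicity read-out for the CAR antagonist screen: double-stable HepG2-CYP2B6-hCAR cells co-treated with 50 nM CITCO (final) and compound over 15 concentrations, incubated 23 hr, then assessed by CellTiter-Fluor fluorescence.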

Experiment [4] deals with Nuclear receptor subfamily 1 group I member 3 (Homo sapiens) (UniProt Q14994). The experiment in a line: qHTS assay to identify small molecule antagonists of the constitutive androstane receptor (CAR) signaling pathway (AID 1224838). Further: nearly all actives have a fitted effect of over 40% in size. Further: potency means the concentration at half of the fitted maximal effect. An outline of the steps: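 Compounds were titrated across 15 concentrations onto HepG2 cells double-stably expressing hCAR and a CYP2B6-2.2kb reporter, together with 50 nM CITCO (final). After 24 h at 37 C, luciferase activity was measured by luminescence.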
Sequence of Nuclear receptor subfamily 1 group I member 3 (Homo sapiens) (Q14994 whole entry, looked up): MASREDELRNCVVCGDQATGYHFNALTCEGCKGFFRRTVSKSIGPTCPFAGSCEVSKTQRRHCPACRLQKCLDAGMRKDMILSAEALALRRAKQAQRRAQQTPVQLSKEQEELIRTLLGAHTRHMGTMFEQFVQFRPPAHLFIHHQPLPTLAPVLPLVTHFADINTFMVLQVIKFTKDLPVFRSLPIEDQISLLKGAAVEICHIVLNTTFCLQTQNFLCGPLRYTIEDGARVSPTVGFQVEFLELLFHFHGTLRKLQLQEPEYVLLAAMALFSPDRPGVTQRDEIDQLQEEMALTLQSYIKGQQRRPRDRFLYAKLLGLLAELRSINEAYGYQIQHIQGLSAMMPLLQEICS

For experiment [5] the target is unchanged. The experiment in a line: qHTS assay to identify small molecule agonists of the constitutive androstane receptor (CAR) signaling pathway (AID 1224839). Further: nearly all actives have a fitted effect of over 15% in size. Further: potency means the concentration at half of the fitted maximal effect. An outline of the steps: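 Compounds tested at 15 concentrations on HepG2 cells stably harbouring hCAR and CYP2B6-2.2kb reporter constructs, co-treated with PK11195 (0.75 uM final), 24 h at 37 C; luminescent reporter signal quantified.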

The nature of experiment [6]: qHTS assay to identify small molecule antagonists of the estrogen related receptor signaling pathway with the pleiotropic PPARgamma coactivator (PGC) from Tox21 10K library - cell viability counter screen (AID 1224840; active means well fitted cell-killing curve with a large enough effect in the repeat runs, not every such curve was filed as active; further: nearly all actives have a fitted effect of over 40% in size). Summed up:
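Step one, plate 2,000 PGC/ERR cells per well; step two, incubate 6 h at 37 C/5% CO2; step three, pin-transfer compounds; step four, incubate 17.5 h; step five, add CellTiter-Fluor and read fluorescence after 30 min.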

The nature of experiment [7]: qHTS assay to identify small molecule antagonists of the estrogen related receptor signaling pathway with the pleiotropic PPARgamma coactivator (PGC) from Tox21 10K library (AID 1224841; call rule not given here; further: actives are mostly falling curves and most rising ones were filed inactive; nearly all actives have a fitted effect of over 50% in size; further: potency means the concentration at half of the fitted maximal effect). Summed up:
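Antagonism in this quantitative HTS is taken from loss of luciferase signal in PGC/ERR cells. Cells (2,000/well) are treated with compounds in DMSO after a 6 h settling period and read by One-Glo luminescence after 18 h.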

Experiment [8] is described as follows: qHTS assay to identify small molecule agonists of the estrogen related receptor signaling pathway with the pleiotropic PPARgamma coactivator (PGC) from Tox21 10K library (AID 1224842). Further: nearly all actives have a fitted effect of over 15% in size. Summed up: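 Luminescence from One-Glo (30 min, room temperature) measured after PGC/ERR cells had 18 h at 37 C with pinned compound (23 nL in DMSO). Cells had been seeded at 2,000 per well and pre-incubated 6 h.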

In experiment [9] the target is Thyrotropin receptor (Homo sapiens) (UniProt P16473). The experiment can be described thus: qHTS assay to identify small molecule agonists of the thyroid stimulating hormone receptor (TSHR) signaling pathway (AID 1224843; calls by dose curve; further: nearly all actives have a fitted effect of over 45% in size). Summed up: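 Screening of the Tox21 10K collection used HEK293 cells engineered with TSHR at 800 cells per well. After a 30-min room-temperature compound exposure, HTRF cAMP reagents were added and fluorescence recorded 1 h later.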
Sequence of Thyrotropin receptor (Homo sapiens) (P16473 whole entry, looked up): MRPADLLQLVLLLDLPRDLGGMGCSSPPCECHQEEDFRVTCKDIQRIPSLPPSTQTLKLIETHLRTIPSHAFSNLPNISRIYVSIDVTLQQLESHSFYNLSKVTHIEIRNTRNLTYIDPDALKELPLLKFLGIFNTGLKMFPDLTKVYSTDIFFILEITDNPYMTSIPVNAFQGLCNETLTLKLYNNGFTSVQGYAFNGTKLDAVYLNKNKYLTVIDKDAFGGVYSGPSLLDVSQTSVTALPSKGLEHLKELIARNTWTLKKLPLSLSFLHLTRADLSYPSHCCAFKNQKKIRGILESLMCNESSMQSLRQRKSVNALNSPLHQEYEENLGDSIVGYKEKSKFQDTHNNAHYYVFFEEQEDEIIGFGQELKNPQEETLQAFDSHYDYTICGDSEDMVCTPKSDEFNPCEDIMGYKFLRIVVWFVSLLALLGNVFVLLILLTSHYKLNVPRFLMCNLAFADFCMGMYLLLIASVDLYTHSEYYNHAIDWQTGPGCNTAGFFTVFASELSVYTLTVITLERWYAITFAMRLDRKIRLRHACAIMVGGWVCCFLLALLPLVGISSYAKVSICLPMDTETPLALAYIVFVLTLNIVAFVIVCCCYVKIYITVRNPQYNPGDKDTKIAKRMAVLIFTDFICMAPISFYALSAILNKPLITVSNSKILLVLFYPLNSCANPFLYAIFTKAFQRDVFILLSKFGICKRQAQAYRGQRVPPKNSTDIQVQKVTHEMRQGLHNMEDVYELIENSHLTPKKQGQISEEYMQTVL

Experiment [10] in a line: qHTS assay to identify small molecule agonists of the hypoxia (HIF-1) signaling pathway - cell viability counter screen (AID 1224844; calls by dose curve; further: nearly all actives have a fitted effect of over 50% in size; further: potency means the concentration at half of the fitted maximal effect). An outline of the steps:
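Tox21 10K compounds were added to HRE-bla ME-180 cells (0.5% dialyzed FBS) and incubated 17 hrs at 37C; ATP-based CellTiter-Glo luminescence then reported cell viability in the same wells.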

Experiment [11] can be described thus: qHTS assay to identify small molecule agonists of H2AX (AID 1224845; active means well fitted activation curve with a large enough effect in the signal ratio in the repeat runs, not every such curve was filed as active; the % refers to the signal ratio). An outline of the steps:
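Phospho-H2AX Ser139 measured by HTRF (ex 320 nm; em 665 and 620 nm) after 24 hr antibody incubation. Compounds, 15 concentrations, 0.76% DMSO, were applied to CHO-K1 cells for 3hr at 37C before lysis.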

Experiment [12] in a line: qHTS assay to identify small molecule agonists of the hypoxia (HIF-1) signaling pathway (AID 1224846; active means well fitted activation curve with a large enough effect in the signal ratio in the repeat runs, not every such curve was filed as active; the % refers to the signal ratio). An outline of the steps: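 Steps: seed ME-180 HRE-bla cells (2,000/well, 0.5% dialyzed FBS); incubate 5 hrs at 37C; pin-transfer compounds or DMSO; incubate 17 hrs; add LiveBLAzer B/G substrate CCF4-AM; measure reporter activation by FRET.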
Experiment [13] can be described thus: qHTS assay to identify small molecule antagonists of the estrogen related receptor (ERR) signaling pathway from Tox21 library (AID 1224848). Further: nearly all actives have a fitted effect of over 50% in size. Further: potency means the concentration at half of the fitted maximal effect. Summed up: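 Antagonist-mode screen of the Tox21 10K library in an NTP-provided ERR reporter cell line; 18 h compound exposure at 37 C, luminescence measured with ONE-Glo.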
Experiment [14] in a line: qHTS assay to identify small molecule agonists of the estrogen related receptor (ERR) signaling pathway from Tox21 library (AID 1224849; calls by dose curve; further: nearly all actives have a fitted effect of over 15% in size). The settings on record: ERR reporter cell line, ONE-Glo luciferase, 18 h; at 92.4 µM (top of the series) unless noted. An outline of the steps:
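Agonist signal is luciferase luminescence from an ERR reporter cell line treated 18 h at 37 C with DMSO-dissolved compounds, read 30 min after ONE-Glo addition at room temperature.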

The nature of experiment [15]: qHTS RealTime-Glo MT Cell Viability Assay in HepG2 cells - 24 hour (AID 1224867). Further: nearly all actives have a fitted effect of over 50% in size. Further: potency means the concentration at half of the fitted maximal effect. An outline of the steps: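 Luminescence read-out: viable HepG2 cells reduce a prosubstrate to a NanoLuc substrate, giving a signal proportional to live cell number. Reads taken at 0, 8, 16, 24, 32 and 40 h of compound exposure at 37 C.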
A short description of experiment [16]: A CellTox Green Cytotoxicity Assay to monitor cytotoxicity in HEK293 cells - 0 hour (AID 1224869). Further: nearly all actives have a fitted effect of over 50% in size. Summed up: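 Cytotoxicity was tracked continuously in HEK293 cells by a DNA-binding dye excluded from viable cells. Compounds were transferred in DMSO 5 h after seeding; fluorescence was recorded at intervals up to 40 h.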
A short description of experiment [17]: qHTS RealTime-Glo MT Cell Viability Assay in HepG2 cells - 40 hour (AID 1224870). Further: nearly all actives have a fitted effect of over 50% in size. Further: potency means the concentration at half of the fitted maximal effect. Summed up: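 Real-time viability: cells seeded at 600 per well together with NanoLuc and cell-permeant prosubstrate, compounds added after 5 h incubation. Luminescence tracked at 0, 8, 16, 24, 32 and 40 h of exposure.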
Experiment [18] in a line: qHTS assay to identify small molecule agonists of H2AX - cell viability counter screen (AID 1224847; calls by dose curve; further: top concentration of the series differs between compounds; nearly all actives have a fitted effect of over 30% in size). An outline of the steps:
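Compounds tested at 15 concentrations were incubated 3 hr at 37C with wild-type CHO-K1 cells; cellular ATP-based luminescence (CellTiter-Glo) indicated viability.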

Experiment [19] can be described thus: qHTS RealTime-Glo MT Cell Viability Assay in HEK293 cells - 32 hour (AID 1224868). Further: nearly all actives have a fitted effect of over 50% in size. Further: potency means the concentration at half of the fitted maximal effect. On activity change, negative = cytotoxic: top concentration of the series differs between compounds. Summed up: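 Nonlytic real-time viability readout: viable cells convert prosubstrate to NanoLuc substrate, giving luminescence proportional to live cell number. HEK293, 600 cells/well, compound added after 5 h, continuous culture at 37 C.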
On the % scale 0 is the no-effect control and ±100 the full control effect.

Sequence of Luciferin 4-monooxygenase (Photinus pyralis) (P08659 whole entry, looked up): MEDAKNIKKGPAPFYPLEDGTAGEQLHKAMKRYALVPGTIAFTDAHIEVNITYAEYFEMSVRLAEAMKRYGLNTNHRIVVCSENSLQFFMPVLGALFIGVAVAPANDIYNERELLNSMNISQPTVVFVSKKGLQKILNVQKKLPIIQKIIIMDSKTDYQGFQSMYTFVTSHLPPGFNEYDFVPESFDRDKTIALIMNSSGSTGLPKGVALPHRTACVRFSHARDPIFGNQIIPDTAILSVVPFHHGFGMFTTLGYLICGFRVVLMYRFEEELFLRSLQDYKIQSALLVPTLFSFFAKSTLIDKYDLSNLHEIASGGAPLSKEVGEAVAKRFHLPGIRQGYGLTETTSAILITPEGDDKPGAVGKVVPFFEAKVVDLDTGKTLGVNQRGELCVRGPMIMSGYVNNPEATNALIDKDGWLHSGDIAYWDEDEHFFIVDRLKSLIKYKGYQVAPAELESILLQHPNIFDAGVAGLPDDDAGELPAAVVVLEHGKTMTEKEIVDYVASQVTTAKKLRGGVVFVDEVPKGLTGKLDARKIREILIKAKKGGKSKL

For `Cc1ccc(S(=O)(=O)NC2CCCCC2)cc1`, the Potency result in experiment [1], in experiment [2], in experiment [3], in experiment [4], in experiment [5] and in experiment [6] was “inactive” each time. Besides, the Potency result in experiment [7], in [8], in experiment [9], in [10], in [11] and in [15] was “inactive” each time. The Potency result in experiment [16] and in experiment [17] was “inactive” throughout. Further, the result in experiment [12] was inactive. For the same compound, in [13], the Potency was 27.1 µM (active). Further, the activity change, positive = activation in experiment [14] is -34.7%.

Take `Cc1oncc1C(=O)Nc1ccc(C(F)(F)F)cc1`: the Potency in experiment [1] is 39.9 µM (active); in [5], 770 nM (active) and 1.06 µM (active). The Potency entry in experiment [2], in [3], in [4], in experiment [6], in [9] and in experiment [10] was “inactive” throughout. In addition, the Potency result in experiment [11], in experiment [18], in experiment [15], in experiment [19], in experiment [16] and in experiment [17] was “inactive” in each case.

Take `CN1CCN(c2c(F)cc3c(=O)c(C(=O)O)cn4c3c2OCN4C)CC1`: the activity change, negative = inhibition in [1] is 2.58% [at 23.6 µM]. The viability change, negative = cytotoxic is 0.256% [at 19 µM] in experiment [2] and 9.28% [at 19 µM] in experiment [6]. In addition, the activity change, negative = cytotoxicity in [3] is -2.88% [at 19 µM]; in experiment [10], 3.62% [at 15.8 µM]; in experiment [18] it was 0.372% [at 31.6 µM]; in experiment [15] it was 3.52% [at 15.8 µM]. In experiment [4], the activity, negative = inhibition is 0.0919% [at 19 µM]. In addition, the activation is -1.52% [at 19 µM] in [5], -2.64% [at 19 µM] in experiment [9] and -0.337% [at 15.8 µM] in experiment [12]. Further, the activation (H2AX phosphorylation) in experiment [11] was -2.48% [at 31.6 µM]. The activity change, negative = cytotoxic was 1.18% [at 15.8 µM] in [19] and -3.22% [at 15.8 µM] in experiment [17]. Further, the cytotoxicity in experiment [16] is -13.4% [at 15.8 µM].

`Cc1nc2ccccc2s1`: the Potency result in experiment [1], in [2], in [3], in experiment [4], in experiment [5] and in [6] was “inactive” in each case. For the same compound, the Potency result in experiment [8], in experiment [9], in experiment [10], in experiment [11], in [18] and in experiment [13] was “inactive” throughout. Also, the Potency entry in experiment [19], in experiment [16] and in [17] was “inactive” each time. Also, the Potency in experiment [7] was 48.9 µM (active). In experiment [12], the result was inactive. In [14], the activity change, positive = activation was 1.14%.

Regarding `CO[C@@]12[C@H](COC(N)=O)C3=C(C(=O)C(C)=C(N)C3=O)N1C[C@@H]1N[C@@H]12`, the Potency result in experiment [1], in [5], in experiment [8], in [18] and in experiment [16] was “inactive” each time. The Potency in experiment [2] is 9.44 µM (active); in [3], 9.44 µM (active); in experiment [4] it was 750 nM (active); in [7], 23.7 µM (active); in [10], 9.52 µM (active); in experiment [13], 8.41 µM (active). Further, the Potency is 6.01 µM (active) in [15], 848 nM (active) in [19] and 5.35 µM (active) in experiment [17]. In addition, the activity change, positive = activation in experiment [14] was -55.2% [at 42.5 µM].

As for `[O]=[Bi]`, the activity change, negative = inhibition in experiment [1] was 1.77% [at 10.5 µM]. The viability change, negative = cytotoxic in [2] is 0.628% [at 8.39 µM]; in experiment [6], -7.88% [at 8.39 µM]. The activity change, negative = cytotoxicity in [3] is -5.97% [at 8.39 µM]; in experiment [18], 2.81% [at 14 µM]. Also, the Potency in experiment [7] is 2.11 µM (active). For the same compound, the activation in experiment [8] is -4.11% [at 8.39 µM]; in experiment [12], 0% [at 7.01 µM]. In experiment [11], the activation (H2AX phosphorylation) was -0.036% [at 14 µM]. Besides, the activity, negative = inhibition in experiment [13] is -9.31% [at 8.39 µM]. For the same compound, in experiment [14], the activity change, positive = activation was -10.5% [at 8.39 µM]. In addition, the figures for the activity change, negative = cytotoxic in experiment [19] and in experiment [17] were 4.51% [at 6.97 µM] and 9.58% [at 6.97 µM], respectively. Also, the cytotoxicity in experiment [16] is -1.07% [at 6.97 µM].
